Results: PubChem BioAssay (NCATS)
Inconclusive results are not listed. Where a call stands in place of a potency, no number is given. Activity calls are given as the source filed them. Calls follow the shape of the dose curve; as a rule, active = well fitted curve in the direction sought with a large enough effect; inconclusive = small, poorly fitted or top-dose-only effect, or another doubt; inactive = no such curve, though single readings can be large; an effect the other way counts as inactive or inconclusive.

Experiments:
[1] = S16 Schwann cell viability assay (CellTiter-Glo assay) (AID 624031);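 also: cellular ATP luminescence as a viability measure; nearly all actives have a fitted effect of over 70% in size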
In short: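 This viability control uses native rat S16 Schwann cells grown in DMEM plus 10% FBS. After a 24 h compound treatment at 37 °C, CellTiter-Glo luminescence reports ATP content, scaled against DMSO-treated and cell-free wells.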

[2] = S16 Schwann cell PMP22 intronic element firefly luciferase assay (AID 624032); also: nearly all actives have a fitted effect of over 30% in size
In short: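 Rat S16 Schwann cells stably carrying a PMP22 intronic element-driven Fluc reporter were seeded overnight, then exposed to compounds for 24 h at 37 °C. Luminescence was normalized to PTC124 (positive control) and DMSO (0% activity).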

[3] = tested on: AA1029; test: qHTS profiling for inhibitors of Plasmodium falciparum proliferation (AID 504749); also: nearly all actives have a fitted effect of over 60% in size; also: potency is read from the fitted curve at half-maximal effect; conditions: P. falciparum in erythrocytes, SYBR Green DNA, 72 h; series mostly up to 28.7 µM
In short: (§1)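 Parasite proliferation within erythrocytes, 72 h exposure. Endpoint: SYBR Green I fluorescence after overnight lysis at room temperature. Controls: 0.29 uM artemisinin, DMSO.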

[4] = tested on: AS120; test: as above; conditions: P. falciparum in erythrocytes, SYBR Green DNA, 72 h; series mostly up to 28.7 µM
In short: as §1

[5] = tested on: ATS95; test: as above; conditions: P. falciparum in erythrocytes, SYBR Green DNA, 72 h; series mostly up to 28.7 µM
In short: as §1

[6] = tested on: CP194; test: as above; conditions: P. falciparum in erythrocytes, SYBR Green DNA, 72 h; series mostly up to 28.7 µM
In short: as §1

[7] = tested on: CP247; test: as above; conditions: P. falciparum in erythrocytes, SYBR Green DNA, 72 h; series mostly up to 28.7 µM
In short: as §1

[8] = tested on: CP260; test: as above; conditions: P. falciparum in erythrocytes, SYBR Green DNA, 72 h; series mostly up to 28.7 µM
In short: as §1

[9] = tested on: CP266; test: as above; conditions: P. falciparum in erythrocytes, SYBR Green DNA, 72 h; series mostly up to 28.7 µM
In short: as §1

[10] = tested on: CP297; test: as above; conditions: P. falciparum in erythrocytes, SYBR Green DNA, 72 h; series mostly up to 28.7 µM
In short: as §1

[11] = tested on: DFO2036; test: as above; conditions: P. falciparum in erythrocytes, SYBR Green DNA, 72 h; series mostly up to 28.7 µM
In short: as §1

[12] = tested on: DIV14; test: as above; conditions: P. falciparum in erythrocytes, SYBR Green DNA, 72 h; series mostly up to 28.7 µM
In short: as §1

[13] = tested on: GB4; test: as above; conditions: P. falciparum in erythrocytes, SYBR Green DNA, 72 h; series mostly up to 28.7 µM
In short: as §1

[14] = tested on: ICS; test: as above; conditions: P. falciparum in erythrocytes, SYBR Green DNA, 72 h; series mostly up to 28.7 µM
In short: as §1

[15] = tested on: P93_24; test: as above; conditions: P. falciparum in erythrocytes, SYBR Green DNA, 72 h; series mostly up to 28.7 µM
In short: as §1

[16] = tested on: P94_40; test: as above; conditions: P. falciparum in erythrocytes, SYBR Green DNA, 72 h; series mostly up to 28.7 µM
In short: as §1

[17] = tested on: PAD; test: as above; conditions: P. falciparum in erythrocytes, SYBR Green DNA, 72 h; series mostly up to 28.7 µM
In short: as §1

[18] = tested on: SC27B; test: as above; conditions: P. falciparum in erythrocytes, SYBR Green DNA, 72 h; series mostly up to 28.7 µM
In short: as §1

[19] = tested on: TAB165; test: as above; conditions: P. falciparum in erythrocytes, SYBR Green DNA, 72 h; series mostly up to 28.7 µM
In short: as §1

[20] = tested on: PC26; test: as above; conditions: P. falciparum in erythrocytes, SYBR Green DNA, 72 h; series mostly up to 28.7 µM
In short: as §1

SMILES	Potency [1]	Potency [2]	Potency [3]	Potency [4]	Potency [5]	Potency [6]	Potency [7]	Potency [8]	Potency [9]	Potency [10]	Potency [11]	Potency [12]	Potency [13]	Potency [14]	Potency [15]	Potency [16]	Potency [17]	Potency [18]	Potency [19]	Potency [20]
CC1OC(O[C@H]2C[C@@H](O)[C@]3(CO)[C@@H]4C(CC[C@]3(O)C2)[C@@]2(O)CC[C@H](C3=CC(=O)OC3)[C@@]2(C)C[C@H]4O)C(O)C(O)C1O (stereo partly drawn)	inactive	inactive	inactive	inactive	inactive	inactive	inactive	inactive	inactive	inactive	inactive	inactive	inactive	inactive	inactive	inactive	inactive	inactive	inactive	
CCCN1CCCC2Cc3nc(N)ncc3CC21 (stereo not drawn)	inactive	inactive	inactive	inactive	inactive	inactive	inactive	inactive	inactive	inactive	inactive	inactive	inactive	inactive	inactive	inactive	inactive	inactive	inactive	inactive
COC(C(=O)C(O)C(C)O)C1Cc2cc3cc(OC4CC(OC5CC(O)C(OC)C(C)O5)C(OC(C)=O)C(C)O4)c(C)c(O)c3c(O)c2C(=O)C1OC1CC(OC2CC(OC3CC(C)(O)C(OC(C)=O)C(C)O3)C(O)C(C)O2)C(O)C(C)O1 (stereo not drawn)	inactive	inactive	794 nM (active)	794 nM (active)	708 nM (active)	6750 nM (active)	1780 nM (active)	126 nM (active)		4260 nM (active)	1000 nM (active)	2390 nM (active)	2130 nM (active)	112 nM (active)	794 nM (active)	708 nM (active)	891 nM (active)	1000 nM (active)	794 nM (active)	
Nc1nc(O)c(-c2ccccc2)o1		inactive	inactive	inactive	inactive	inactive	inactive	inactive		inactive	inactive	inactive	inactive	inactive	inactive	inactive	inactive	inactive	inactive	inactive
C=C1Nc2ccccc2C(=O)N1c1ccccc1C	inactive	inactive	inactive	inactive	inactive	inactive	inactive	inactive	inactive	inactive	inactive	inactive	inactive	inactive	inactive	inactive	inactive	inactive	inactive	inactive
OC[C@@H](O)[C@H]1O[C@@H]2OC(C(Cl)(Cl)Cl)O[C@H]2[C@H]1O (stereo partly drawn)	inactive	inactive	inactive	inactive	inactive	inactive	inactive	inactive	inactive	inactive	inactive	inactive	inactive	inactive	inactive	inactive	inactive	inactive	inactive	inactive
[S]=[Sb][S][Sb]=[S]	inactive	inactive	inactive	inactive	inactive	inactive	inactive	inactive	inactive	inactive	inactive	inactive	inactive	inactive	inactive	inactive	inactive	inactive	inactive	
CCCCCc1cc(O)c2c(c1)OC(C)(C)C1CC=C(C)CC21 (stereo not drawn)			2820 nM (active)	2240 nM (active)	3160 nM (active)	5360 nM (active)	5010 nM (active)	1780 nM (active)	12000 nM (active)		3160 nM (active)	1510 nM (active)	1690 nM (active)	891 nM (active)	2510 nM (active)	2510 nM (active)	1780 nM (active)	2000 nM (active)	2000 nM (active)	1900 nM (active)
Cc1ccc2c(c1)[C@@H]1CN(C)CC[C@H]1N2	inactive		inactive	inactive	inactive	inactive	inactive	inactive		inactive	inactive	inactive		inactive	inactive	inactive	inactive	inactive	inactive	inactive
C[C@]12C=CC(=O)C=C1CC[C@@H]1C2CC[C@]2(C)OC(=O)CCC12 (stereo partly drawn)	inactive	inactive	inactive	inactive	inactive	inactive	inactive	inactive	inactive	inactive	inactive	inactive	inactive	inactive	inactive	inactive	inactive	inactive	inactive	inactive
C=CC[N+]1(C)CCC23c4c5ccc(O)c4O[C@H]2C(=O)CC[C@@]3(O)C1C5 (stereo partly drawn)	inactive	inactive	inactive	inactive	inactive	inactive	inactive	inactive	inactive	inactive	inactive	inactive	inactive	inactive	inactive	inactive	inactive	inactive	inactive	inactive
